Molecules are shown by their SMILES. Values joined by “and” are separate entries in the source; they are usually repeats but may differ in a detail not shown here. Equal entries are not always repeated. Records with an inconclusive call do not appear. Values without a mark were called inactive. Active and inactive are the calls of the source. Calls follow the shape of the dose curve; as a rule, active = well fitted curve in the direction sought with a large enough effect; inconclusive = small, poorly fitted or top-dose-only effect, or another doubt; inactive = no such curve, though single readings can be large; an effect the other way counts as inactive or inconclusive.

The test system of one assay is CRL-7250. Put plainly: Cytotoxic Profiling of Annotated Libraries Using Quantitative High-Throughput Screening (AID 1296008). Also: nearly all actives have a fitted effect of over 60% in size. Also: potency is read from the fitted curve at half-maximal effect. As to max response: % is scaled to controls: 0 for no effect and ±100 for the full control effect. Conditions: Five cell lines viability, CellTiter-Glo ATP luminescence, 48-72 h; max response: stronger effect = lower value. Put shortly: (§1)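 Compounds were pin-transferred onto cells and incubated 48 or 72 hr at 37 degree Celsius, 95% humidity. CellTiter-Glo was added, plates sat 10 min at room temperature, then ATP-coupled luminescence was imaged as the viability read-out.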

Another assay concerns HEK293. The description is as above. Conditions: Five cell lines viability, CellTiter-Glo ATP luminescence, 48-72 h; max response: stronger effect = lower value. Summed up:
as §1
A general note: In ATP-based viability assays light output follows the ATP content of the culture.

The subject of assay [1] is HaCat. Described as above. Conditions: Five cell lines viability, CellTiter-Glo ATP luminescence, 48-72 h; max response: stronger effect = lower value. Summed up:
as §1

Another assay relates to KB-3-1. The assay is described as above. Conditions: Five cell lines viability, CellTiter-Glo ATP luminescence, 48-72 h; max response: stronger effect = lower value. Put shortly: as §1
In assay [2] the test system is NIH3T3. Described as above. The conditions noted are these: Five cell lines viability, CellTiter-Glo ATP luminescence, 48-72 h; max response: stronger effect = lower value. Summed up: as §1
The subject of assay [3] is HACAT. The assay is described as follows: qHTS assay to identify novel small-molecules to repurpose for Merkel cell carcinoma treatment (AID 1296009). Also: nearly all actives have a fitted effect of over 60% in size. Also: potency is read from the fitted curve at half-maximal effect. As to activity change, negative = cytotoxicity: % is scaled to controls: 0 for no effect and ±100 for the full control effect. The conditions noted are these: MCC and control cell lines, CellTiter-Glo viability, 72 h; at 44.8 µM (top of the series) unless noted. Put shortly:
(§2)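 Cells exposed to NPC (8-point) and MIPE (11-point) compound dilutions for 72 hr at 37 degree celsius; viability read by CellTiter-Glo luminescence, normalized to no-cell and DMSO in-plate controls.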
For orientation: In qHTS, concentration-response curves come from the screen itself.

In another assay the test system is MCC-13. The description is as above. The conditions noted are these: MCC and control cell lines, CellTiter-Glo viability, 72 h; series mostly up to 46 µM. Put shortly:
as §2

In the next assay the test system is MKL-1. Described as above. The conditions noted are these: MCC and control cell lines, CellTiter-Glo viability, 72 h; series mostly up to 46 µM. Put shortly:
as §2

In assay [4] the test system is NIH3T3. Described as above. Conditions: MCC and control cell lines, CellTiter-Glo viability, 72 h; series mostly up to 44.8 µM. Put shortly: as §2
For the next assay, the system named is UISO. The assay is described as above. Conditions: MCC and control cell lines, CellTiter-Glo viability, 72 h; series mostly up to 46 µM. Put shortly:
as §2

The subject of the next assay is WaGa. The description is as above. The conditions noted are these: MCC and control cell lines, CellTiter-Glo viability, 72 h; series mostly up to 46 µM. Put shortly:
as §2

The next assay has as its system MCC-26. Described as above. The conditions noted are these: MCC and control cell lines, CellTiter-Glo viability, 72 h; series mostly up to 46 µM. Summed up: as §2
Another assay deals with MKL-2. The assay is described as above. The conditions noted are these: MCC and control cell lines, CellTiter-Glo viability, 72 h; series mostly up to 46 µM. Summed up:
as §2

A further assay relates to W2. The assay is described as follows: qHTS profiling for inhibitors of Plasmodium falciparum proliferation (AID 504749).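 Also: 0% = DMSO vehicle and full inhibition = artemisinin control; nearly all actives have a fitted effect of over 60% in size.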 Conditions: P. falciparum in erythrocytes, SYBR Green DNA, 72 h; series mostly up to 28.7 µM. Put shortly: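 P. falciparum-infected erythrocytes (0.3% parasitemia, 2.5% hematocrit final) were exposed to compounds for 72 h at 37 C in 5% CO2, then lysed with SYBR Green buffer overnight at room temperature; parasite DNA fluorescence was normalized to artemisinin and DMSO controls.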

In another assay the test system is HEK293T. Put plainly: qHTS assay to identify novel small-molecules to repurpose for Merkel cell carcinoma treatment (AID 1296009). Also: nearly all actives have a fitted effect of over 60% in size. Also: potency is read from the fitted curve at half-maximal effect. As to activity change, negative = cytotoxicity: % is scaled to controls: 0 for no effect and ±100 for the full control effect. The conditions noted are these: MCC and control cell lines, CellTiter-Glo viability, 72 h; at 44.8 µM (top of the series) unless noted. Summed up:
as §2

For a further assay, the system named is C33A. The assay is described as follows: Primary qHTS to identify gynecologic anti-cancer compounds using libraries of approved drugs and bioactive compounds (AID 1345084). Also: % is scaled to controls: 0 for no effect and ±100 for the full control effect; nearly all actives have a fitted effect of over 55% in size. Conditions: Gynecologic cancer cell panel viability, ATPlite luminescence, 48 h; series mostly up to 57.5 µM. Summed up: (§3)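 Luminescence from the ATPlite ATP-monitoring reagent indicates viable cell number; lower signal means cytotoxicity. Cells received compound 16 h after seeding and were exposed for 48 h across five concentrations.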

The next assay relates to CASKI. The description is as above. Conditions: Gynecologic cancer cell panel viability, ATPlite luminescence, 48 h; series mostly up to 57.5 µM. Summed up: as §3
The test system of another assay is Es-2. The description is as above. Conditions: Gynecologic cancer cell panel viability, ATPlite luminescence, 48 h; series mostly up to 57.5 µM. Summed up: as §3
The test system of a further assay is HeLa. Described as above. The conditions noted are these: Gynecologic cancer cell panel viability, ATPlite luminescence, 48 h; series mostly up to 57.5 µM. Put shortly: as §3

On to `CCC(=O)NCC[C@@H]1CCc2ccc3c(c21)CCO3`, for which the max response was -4.42% with CRL-7250, -0.876% in the assay on HEK293 and -2.73% with KB-3-1. Besides, the compound was called inactive in the assay with HaCat [1], in the assay with NIH3T3 [2] and in the assay on HACAT [3]. The Potency entry in the assay on MCC-13, with MKL-1, in the assay on NIH3T3 [4], in the assay on UISO and in the assay on WaGa was “inactive” each time.

Consider `O=C(O)CCC=CCC[C@@H]1[C@H](N2CCCCC2)[C@@H](O)C[C@@H]1OCc1ccc(-c2ccccc2)cc1`, for which the result in the assay on CRL-7250, with HaCat [1], with KB-3-1 and in the assay with HACAT [3] was inactive. Moreover, the max response with HEK293 was -1.41%; with NIH3T3 [2], 3.59%. Moreover, the Potency entry in the assay on MCC-13, in the assay with MCC-26, with MKL-1, with MKL-2, with UISO and in the assay with WaGa was “inactive” in each case.

With `N#Cc1c(N(CC(=O)O)CC(=O)O)sc(C(=O)O)c1CC(=O)O`, the Potency result in the assay on W2, in the assay with MCC-13, in the assay on MCC-26, in the assay with MKL-1, in the assay on UISO and in the assay with WaGa was “inactive” throughout. In addition, the call with CRL-7250, in the assay on HEK293, in the assay on HaCat [1], with HACAT [3] and in the assay on HEK293T was inactive. Besides, the max response in the assay on KB-3-1 was -1.51%; in the assay with NIH3T3 [2] it was -3.52%.

With `CCOC(=O)N1c2ccc(C(F)(F)F)cc2[C@@H](N(Cc2cc(C(F)(F)F)cc(C(F)(F)F)c2)C(=O)OC)C[C@H]1CC`, in the assay with CRL-7250, the Potency was 14.8 µM (active). The max response in the assay with HEK293 was -0.609%; in the assay on HaCat [1] it was 3.49%; with KB-3-1, 1.68%. Further, the call in the assay with NIH3T3 [2] was inactive. Further, the Potency entry in the assay on MCC-13, with MCC-26, in the assay with MKL-1, with MKL-2, with NIH3T3 [4] and in the assay on UISO was “inactive” in each case. Besides, the Potency entry in the assay with WaGa is “inactive”.

In the case of `CO[C@H]1C=CO[C@@]2(C)Oc3c(C)c(O)c4c(O)c(c(C=NN5CCN(C)CC5)c(O)c4c3C2=O)NC(=O)C(C)=CC=C[C@H](C)[C@H](O)[C@@H](C)[C@@H](O)[C@@H](C)[C@H](OC(C)=O)[C@H]1C`, the max response was -4.52% with CRL-7250, 3.97% in the assay with HEK293, 0.835% with KB-3-1 and -3.12% in the assay on NIH3T3 [2]. In the assay with HaCat [1], the compound was called inactive. In the assay with HACAT [3], the outcome was “inactive [at 9.27 µM]”. Also, the activity change, negative = cytotoxicity was -0.156% [at 9.22 µM] with MCC-13; -4.29% [at 9.22 µM] in the assay with MKL-1; -21.3% [at 9.22 µM] with MKL-2; 4.05% [at 9.22 µM] with UISO; -1.76% [at 9.22 µM] in the assay with WaGa.

Turning to `C[C@]12CC[C@@H]3c4ccc(O)cc4CC[C@H]3[C@H]1[C@@H](O)[C@@H](O)[C@H]2O`, the max response in the assay on CRL-7250 was 0.316%. The compound was called inactive with HEK293, in the assay on HaCat [1], with KB-3-1, with NIH3T3 [2], in the assay with HACAT [3] and in the assay with HEK293T. For the same compound, the Potency result in the assay with MCC-13, with MCC-26, in the assay on MKL-1, in the assay with NIH3T3 [4], with UISO and in the assay with WaGa was “inactive” throughout.

Take `Cc1nc(C(=O)NCC(=O)O)c(O)c2ccc(Oc3ccccc3)cc12`: the max response in the assay with CRL-7250 was -26.8%; with HEK293 it was -3.39% and -0.739%; in the assay with KB-3-1, -6.73% and -11.5%; in the assay on NIH3T3 [2], -5.42% and -6%. Also, the call in the assay with HaCat [1] and in the assay on HACAT [3] was inactive. The Potency result in the assay on MCC-13, in the assay with MKL-1, in the assay on MKL-2, in the assay on UISO, with WaGa and in the assay with C33A was “inactive” in each case. Further, the Potency result with CASKI, in the assay with Es-2 and in the assay with HeLa was “inactive” throughout.

Turning to `N#CC(c1ccc(Cl)cc1)c1c(Cl)cc(-n2ncc(=O)[nH]c2=O)cc1Cl` (centres undefined), the Potency result with W2, in the assay on MCC-13 and with UISO was “inactive” in each case. Further, the max response is -3.43% in the assay on CRL-7250, -4.97% in the assay on HEK293, 0.338% in the assay with KB-3-1 and -0.315% in the assay with NIH3T3 [2]. Also, the outcome in the assay on HaCat [1] and with HACAT [3] was inactive. The Potency in the assay on WaGa is 13.2 µM (active).

In the case of `C[C@H]1COC2=C1C(=O)C(=O)c1c2ccc2c1CCCC2(C)C`, the max response with CRL-7250 was -3.27%; with HEK293, -0.441%; in the assay on HaCat [1], 3.37%; in the assay with KB-3-1, -1.52%. Also, the result with NIH3T3 [2] was inactive. In addition, the Potency result in the assay on MCC-13, with MCC-26, in the assay on MKL-1, with MKL-2, in the assay with NIH3T3 [4] and in the assay on UISO was “inactive” throughout. Also, the Potency entry in the assay with WaGa is “inactive”.

With `CC(NCCc1ccc(O)cc1)C(O)c1ccc(O)cc1` (centres undefined), the max response in the assay on CRL-7250 was -0.502%; in the assay with HEK293 it was 3.14%; with HaCat [1], -0.381%; in the assay on KB-3-1, -1.97%. Further, in the assay with NIH3T3 [2], the compound was called inactive. Further, the Potency result in the assay on MCC-13, with MCC-26, with MKL-1, with MKL-2, in the assay with NIH3T3 [4] and with UISO was “inactive” in each case. Further, in the assay with WaGa, the Potency entry is “inactive”.

`O=C(O)C1=CO[C@@H](O[C@@H]2O[C@H](CO)[C@H](O)[C@H](O)[C@H]2O)[C@@H]2C(CO)=CC[C@H]12`: the max response in the assay on CRL-7250 is 1.58%; with HaCat [1], -0.469%; in the assay on KB-3-1, 7.89%; with NIH3T3 [2] it was -17.7%. For the same compound, the compound was classed as inactive in the assay on HEK293 and with HEK293T. Also, the Potency result with MCC-13, with MCC-26, with MKL-1, in the assay on MKL-2, in the assay with UISO and with WaGa was “inactive” throughout.

For the compound `CC[C@H](NC(=O)[C@H](C)NC)C(=O)N1C[C@@H](O)C[C@H]1Cc1c(-c2[nH]c3cc(F)ccc3c2C[C@H]2C[C@H](O)CN2C(=O)[C@H](CC)NC(=O)[C@H](C)NC)[nH]c2cc(F)ccc12`, the outcome with CRL-7250, with HaCat [1], in the assay with KB-3-1, in the assay on NIH3T3 [2] and in the assay with HACAT [3] was inactive. The max response with HEK293 is 1%. Also, the Potency entry with MCC-13, in the assay with MCC-26, in the assay on NIH3T3 [4] and in the assay on UISO was “inactive” each time.

For `C=C1c2cccc(O)c2C(O)=C2C(=O)[C@@]3(O)C(O)=C(C(N)=O)C(=O)[C@@H](N(C)C)[C@@H]3[C@@H](O)[C@H]12`, the max response was -8.75% in the assay with CRL-7250, 0.32% with HEK293, 1.29% with KB-3-1 and -2.7% in the assay with NIH3T3 [2]. In addition, the compound was called inactive with HaCat [1] and with HACAT [3]. Further, the Potency entry in the assay with MCC-13, in the assay with MCC-26, with MKL-1, in the assay with UISO and in the assay on WaGa was “inactive” each time.

The record behind these values is PubChem BioAssay (NCATS).
